# Test results reported in the supplement of paper PMC4166925.
# ± gives the standard deviation of the averaged measurements. Whole data set: some 33,000 sequences, median “E-score (dimensionless, -0.5 to 0.5)” near -0.046, cut for the highest 2% near 0.36. Many of the other results were omitted from the sample, so the highest values are more common in it than they were.
# Tested on: T1, SpTbr T-box DNA-binding domain (GST fusion)
# T1 sequence: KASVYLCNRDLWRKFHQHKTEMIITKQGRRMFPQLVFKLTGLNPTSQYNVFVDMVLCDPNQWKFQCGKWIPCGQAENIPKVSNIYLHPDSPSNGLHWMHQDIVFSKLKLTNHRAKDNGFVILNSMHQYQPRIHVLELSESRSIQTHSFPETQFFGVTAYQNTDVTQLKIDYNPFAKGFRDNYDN
# Experiment: PBM E-score of 8-mer (E-score (dimensionless, -0.5 to 0.5)); Tbr is Tbrain of the sea star Patiria miniata (Pm) or the sea urchin Strongylocentrotus purpuratus (Sp); higher = stronger binding preference
# Conditions: the construct has about 5 more residues each side
# Experimental: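 Universal protein-binding microarray (Agilent AMADID 016060, 60-bp probes with a 35-bp variable region) incubated with 200 nM GST-fused Strongylocentrotus purpuratus Tbr T-box DNA-binding domain (residues 362-554) in PBS pH 7.5. Scored for every ungapped 8-mer (given with its reverse complement) as E-score (range -0.5 to 0.5; >0.45 counts as bound) and Z-score of median probe intensity. Two replicate arrays (datasets 1 and 2).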
# 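Note: protein at 200 nM in PBS on universal double-stranded arrays.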
row,Sequence,PBM E-score of 8-mer
1,CGCGAAAC,0.344 ± 0.0048
2,CATAAAGA,-0.0483 ± 0.0071
3,ACTGCTGC,-0.0667 ± 0.011
4,CGCACCCG,0.267 ± 0.054
5,CCTGTGAC,0.263 ± 0.011
6,AAGGGTGT,0.383 ± 0.015
7,ACACCACT,0.269 ± 0.02
8,AACAACAC,0.373 ± 0.013
9,CCCATCAC,0.189 ± 0.031
10,GCTGCCAA,0.0847 ± 0.029
11,ACACCACC,0.365 ± 0.0069
12,ACTTGTAC,-0.109 ± 0.04
13,AACAACAA,0.102 ± 0.0091
14,CCCCTAGG,-0.0502 ± 0.012
15,CCAGCGCG,0.0431 ± 0.073
16,ACACGTGG,0.299 ± 0.02
17,CTCGTTAC,-0.116 ± 0.031
18,AGTGTTGG,0.3684 ± 7.1e-06
19,ACTCTTAT,-0.0294 ± 0.038
20,ACACATAT,0.407 ± 0.0072
21,ATTAGCAG,0.0716 ± 0.046
22,CTGCCAAG,0.105 ± 0.03
23,GCGCTTAC,0.216 ± 0.054
24,GGTACTAC,-0.3 ± 0.033
25,ATCTGCCG,-0.21 ± 0.071

row,Sequence,PBM E-score of 8-mer
1,CGATCACG,0.221 ± 0.037
2,CGCGCGGC,0.208 ± 0.04
3,ACTTGCGA,0.388 ± 0.021
4,CGATGACG,0.0899 ± 0.049
5,CTTCTCTC,0.08 ± 0.04
6,CCACCTCG,0.228 ± 0.019
7,CTTCACAA,0.32 ± 0.0058
8,AAGCTATA,-0.0728 ± 0.05
9,AGTCACGG,-0.193 ± 0.0098
10,CTTGTCAC,0.39 ± 0.013
11,CAGTGTGG,0.243 ± 0.043
12,ACAAGGTG,0.425 ± 0.0045
13,CGTTCACA,0.418 ± 0.0069
14,CTCCTCTC,0.0391 ± 0.091
15,AGGCGAGC,-0.233 ± 0.11
16,ACGCGCGC,0.189 ± 0.056
17,GGCACCCA,0.173 ± 0.021
18,AAGGCGCT,0.306 ± 0.035
19,GTAGCGCA,-0.148 ± 0.091
20,AGCCTCAC,0.178 ± 0.015
21,CCCCAAAA,-0.112 ± 0.042
22,AGGTGATC,0.116 ± 0.085
23,GAACACTA,0.013 ± 0.018
24,TGCGAAAA,0.383 ± 0.038
25,AGTTCGCG,0.296 ± 0.038

row,Sequence,PBM E-score of 8-mer
1,CGCACCTA,0.43 ± 0.0064
2,AAGGGAAA,-0.289 ± 0.05
3,CGCTCAAA,0.00388 ± 0.065
4,CCCATCGA,-0.2033 ± 0.0016
5,CTTTCAGC,-0.162 ± 0.032
6,AGGGTGCC,0.267 ± 0.013
7,CATAGAGA,-0.161 ± 0.012
8,GCGCGAGA,0.3663 ± 0.0029
9,GACCTTCC,-0.00679 ± 0.036
10,ACACACCC,0.33 ± 0.0064
11,CTTCCAGA,-0.22 ± 0.011
12,AGTACCGG,-0.341 ± 0.03
13,ACAACACA,0.349 ± 0.0079
14,CCTGTTAA,0.168 ± 0.067
15,CACACATA,0.3998 ± 0.0028
16,TGTGATAA,0.377 ± 0.017
17,GAACTAAC,0.135 ± 0.023
18,CCGTGTGA,0.381 ± 0.017
19,TAACCTGA,-0.0659 ± 0.025
20,GACCTTAC,-0.286 ± 0.0076
21,CAGATGAC,-0.0314 ± 0.026
22,ACTCGCTC,-0.0581 ± 0.083
23,AAAGCGCT,0.0608 ± 0.028
24,ACACCTGT,0.4669 ± 0.0038
25,CAGATAGA,-0.131 ± 0.025

row,Sequence,PBM E-score of 8-mer
1,CAGGTGAA,0.199 ± 0.031
2,AGAGTTCG,-0.121 ± 0.068
3,TATGTCAA,0.159 ± 0.0082
4,CTGCTAAA,0.0425 ± 0.15
5,CAGAGCGC,-0.00751 ± 0.044
6,ACTTGTCA,0.4189 ± 0.00086
7,AACCTTGG,-0.0793 ± 0.032
8,ATAACCAC,-0.138 ± 0.015
9,ACTCGCGA,0.3822 ± 0.0018
10,CGTTGTTC,-0.116 ± 0.067
11,GTGTGTAA,0.27 ± 0.0036
12,AGGTGTAT,0.281 ± 0.011
13,CAGCCAAC,0.106 ± 0.037
14,ACGACAAC,0.2279 ± 0.0012
15,GTGCGATA,0.427 ± 0.0042
16,CTCCTCAG,-0.0357 ± 0.025
17,AGTGTGGA,0.373 ± 0.035
18,CCACTTAC,0.161 ± 0.0085
19,CACTCACG,0.266 ± 0.052
20,AGGAGTAT,-0.223 ± 0.0026
21,AAGCGAGG,0.115 ± 0.03
22,CTACCGTC,-0.191 ± 0.04
23,GGTGTGTA,0.356 ± 0.008
24,CTGTAAAC,0.132 ± 0.0059
25,AGTGTGGC,0.33 ± 0.014

row,Sequence,PBM E-score of 8-mer
1,CTCGCGCC,0.412 ± 0.031
2,AGTCTGGG,-0.278 ± 0.029
3,GGTTGACA,0.382 ± 0.017
4,GACGCCTC,0.328 ± 0.017
5,GTTGACGA,0.279 ± 0.0033
6,CGCATAGA,-0.0202 ± 0.12
7,TCTTCACA,0.395 ± 0.015
8,CCTGGGAG,0.0895 ± 0.0077
9,AAAGTGTC,0.39331 ± 0.00039
10,AGCGACAC,0.332 ± 0.022
11,GTGTGATA,0.459 ± 0.0047
12,GCTGTGAA,0.4045 ± 0.0013
13,GCATCTAA,-0.0797 ± 0.077
14,GCCACCCC,0.181 ± 0.081
15,AGACCCAC,0.0705 ± 0.1
16,GATACCCC,-0.273 ± 0.041
17,CCACTTGC,0.192 ± 0.049
18,CCACTTAG,-0.0238 ± 0.042
19,CGGCCAAA,-0.0415 ± 0.0054
20,CCACCAGG,-0.177 ± 0.03
21,CATGCGCG,0.221 ± 0.023
22,AAAGTGTA,0.112 ± 0.073
23,ACAGATGT,0.152 ± 0.018
24,GTCCAGCA,-0.295 ± 0.06
25,TCTTAACA,0.214 ± 0.041

row,Sequence,PBM E-score of 8-mer
1,AAACACCG,0.155 ± 0.0066
2,GCGTTAAC,0.374 ± 0.011
3,AGAAGACA,0.0347 ± 0.065
4,CACACAAG,0.179 ± 0.038
5,GTCATCTA,-0.0343 ± 0.015
6,ACCACCTA,0.109 ± 0.065
7,GCCACAGC,0.00288 ± 0.017
8,GCGGAGAA,0.059 ± 0.053
9,AGGCGCGG,0.291 ± 0.017
10,CCGATCAA,0.0887 ± 0.014
11,ACGCGCCG,0.227 ± 0.11
12,AGTTGCTA,0.239 ± 0.042
13,CATCGCAA,-0.03 ± 0.019
14,CACAGTTA,0.147 ± 0.022
15,CCCAATGA,-0.198 ± 0.013
16,TAGTGAGA,0.209 ± 0.089
17,AGCTTTCA,-0.132 ± 0.045
18,CCTCCACG,0.0268 ± 0.029
19,AGCTACAA,-0.161 ± 0.011
20,AATCGCAG,0.0391 ± 0.046
21,AGTGTTGC,0.346 ± 0.0099
22,GTTCACTA,-0.0482 ± 0.02
23,CGTGCGAA,0.4443 ± 0.0016
24,CTCGCGAG,0.284 ± 0.03
25,AGCGTCAA,0.317 ± 0.0075

row,Sequence,PBM E-score of 8-mer
1,CTTTCTAA,-0.187 ± 0.023
2,ATAGTGTC,0.272 ± 0.07
3,CCACTTCA,0.108 ± 0.019
4,AACTCACG,0.00507 ± 0.019
5,AAGTCCCA,-0.0384 ± 0.044
6,ACTCGTAC,-0.0977 ± 0.07
7,CGTGTCGC,0.254 ± 0.045
8,AGTTGTTC,0.00852 ± 0.024
9,AGTGGAGA,-0.0675 ± 0.13
10,CACAACAA,0.285 ± 0.028
11,ACGTGGGG,-0.127 ± 0.012
12,TATGTGAA,0.17 ± 0.07
13,AGCCCCCT,-0.356 ± 0.013
14,CTTACACC,0.392 ± 0.025
15,CCTCATAA,-0.0692 ± 0.021
16,AGGCAGAT,-0.0669 ± 0.075
17,CTCACATA,0.157 ± 0.034
18,CGTGACGC,0.192 ± 0.033
19,CAATACTG,-0.127 ± 0.0078
20,AACCTTTA,0.000765 ± 0.041
21,CCACCTTC,0.2634 ± 0.0018
22,CGTGCCTA,-0.0792 ± 0.002
23,GGCGTTAA,0.387 ± 0.0042
24,AGCTGTCA,0.382 ± 0.022
25,CGTGACGA,0.311 ± 0.029

row,Sequence,PBM E-score of 8-mer
1,GCGTGACC,0.369 ± 0.004
2,CGTTTCAA,-0.029 ± 0.015
3,CCACCTTA,0.213 ± 0.01
4,TGACCTCA,0.0321 ± 0.076
5,CACCATAC,-0.065 ± 0.011
6,ACGAGGTC,-0.114 ± 0.018
7,TAACACCA,0.43 ± 0.011
8,GATTTCAC,0.332 ± 0.023
9,CAAAAAGC,0.0694 ± 0.065
10,AATCGCGA,0.3847 ± 0.00013
11,GACACACC,0.321 ± 0.016
12,CGTATCTC,-0.174 ± 0.0059
13,AATCTCTC,-0.1 ± 0.11
14,CTAGCACC,0.415 ± 0.014
15,GTGCCCCA,-0.0876 ± 0.0044
16,GGGTGAGA,0.424 ± 0.0073
17,ACGTGCCA,0.361 ± 0.033
18,ATGTGTCG,0.385 ± 0.011
19,CGCTAAAC,0.187 ± 0.1
20,CGTTGTGA,0.162 ± 0.028
21,GACCTTTA,-0.242 ± 0.0044
22,CTGCGACA,0.198 ± 0.036
23,ATGGTGGC,0.274 ± 0.028
24,GGCGTCAA,0.412 ± 0.018
25,TGCGAGAA,0.36401 ± 0.00027

row,Sequence,PBM E-score of 8-mer
1,ACACCTCT,0.479 ± 0.0083
2,GCCAGCGA,0.164 ± 0.098
3,GATCGCTA,0.136 ± 0.022
4,TCTCGAAA,-0.0659 ± 0.035
5,CTCGGGCC,-0.167 ± 0.0065
6,ATTTGCAC,0.239 ± 0.043
7,CGCGACAC,0.35396 ± 0.00035
8,AGGCGAGA,0.373 ± 0.012
9,GCAAGAGC,-0.0244 ± 0.092
10,ACAACGAT,-0.00065 ± 0.016
11,CCGTGAAC,0.353 ± 0.0099
12,AAAGTAGA,-0.0436 ± 0.055
13,AGACCATG,-0.0594 ± 0.025
14,AGTTCACG,0.338 ± 0.049
15,AGGTGTAC,0.294 ± 0.0088
16,AAGAGGTG,0.407 ± 0.0088
17,CCACCTGG,0.186 ± 0.029
18,CATTCGCG,0.389 ± 0.0059
19,CCAGCCGG,-0.00031 ± 0.015
